From PubChem BioAssay AID1030 (National Center for Advancing Translational Sciences (NCATS), 2008)
The campaign covered roughly 220,000 compounds. About 16,000 (7.3%) were called active. About 25% were inconclusive and are not listed. Calls come from the whole dose curve; as a rule, active = well fitted inhibition curve with a large enough effect (not every such curve was filed as active); inconclusive = small, poorly fitted or top-dose-only effect, or another doubt; inactive = no such curve, though single readings can be large or run the other way. The full list was thinned out, with actives kept by preference.

What follows are compounds tested against Aldehyde dehydrogenase 1A1 (Homo sapiens) (UniProt P00352) (assay: qHTS Assay for Inhibitors of Aldehyde Dehydrogenase 1 (ALDH1A1)). Conditions: Purified ALDH1A1, NADH fluorescence, propionaldehyde substrate; series mostly up to 75.3 µM; activity, negative = inhibition: at the top concentration.
Potency is the fitted concentration of half-maximal effect.
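Throughout, for activity, negative = inhibition: plate controls were no enzyme wells and a reference inhibitor.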

Aldehyde dehydrogenase 1A1 (Homo sapiens), sequence (P00352 whole entry, looked up): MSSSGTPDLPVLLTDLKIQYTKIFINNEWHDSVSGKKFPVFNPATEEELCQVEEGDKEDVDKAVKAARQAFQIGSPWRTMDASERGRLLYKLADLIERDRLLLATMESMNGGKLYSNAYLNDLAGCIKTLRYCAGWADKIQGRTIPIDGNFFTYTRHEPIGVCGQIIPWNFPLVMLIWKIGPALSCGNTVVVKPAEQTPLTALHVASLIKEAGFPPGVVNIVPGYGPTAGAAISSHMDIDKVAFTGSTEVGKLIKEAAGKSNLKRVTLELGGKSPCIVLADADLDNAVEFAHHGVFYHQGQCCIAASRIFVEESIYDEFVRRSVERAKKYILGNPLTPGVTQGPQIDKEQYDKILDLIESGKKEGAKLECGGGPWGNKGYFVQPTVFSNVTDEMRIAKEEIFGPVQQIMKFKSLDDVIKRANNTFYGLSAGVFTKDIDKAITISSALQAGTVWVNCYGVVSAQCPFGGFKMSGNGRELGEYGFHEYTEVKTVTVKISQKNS

activity, negative = inhibition, inactive:
CN(Cc1cc2cc(F)ccc2[nH]1)Cc1nc(-c2cnccn2)no1 -3.79%
CSc1nnc(-c2ccc(C(F)(F)F)cn2)o1 -8.87%
CC(CCn1cccn1)NC(=O)CCc1nnc(CCc2ccccc2)o1 (centres undefined) 0.243%
COc1ccc([N+](=O)[O-])cc1NC(=O)CC1SC(=Nc2cccc(C)c2C)N(/N=C(\C)c2ccc(C)cc2)C1=O (centres undefined) -1.71%
Cc1ccc(NS(=O)(=O)c2c(C)[nH]c(=O)[nH]c2=O)cc1C -15%
CCOC(=O)c1cn(Cc2cccc(C)c2)nn1 -9.64%
COc1ccccc1OCc1ccc(C(=O)N2CCN(C)CC2)o1 0.393%
CCOC(=O)C1CCN(C(=O)C2(NC(=O)Nc3cccc(F)c3)CCCCC2)CC1 4.32%
O=C(NCC(O)c1ccc([N+](=O)[O-])cc1)C1CCCCC1 (centres undefined) 5.34%
O=C(/C=C/c1cc2c(cc1Br)OCO2)NCc1ccc(Cl)cc1 -10.2%
Cc1nc2ccccc2c(=O)n1CCCn1ccnc1 12.8%
Cc1cc(NC(=O)CSc2nnc(Nc3ccccc3F)s2)no1 16.2%
COC(=O)CSC1=C(C#N)C(c2ccccc2OC)C(C(=O)OC)C(=O)N1 (centres undefined) 5.25%
O=C(NCc1ccco1)c1cc2sccc2n1Cc1ccc(F)cc1 -10.9%
Cc1nc(Nc2ccc(S(=O)(=O)N3CCCC3)cc2)c2nnn(Cc3ccccc3)c2n1 5.63%
Cc1cc(C)cc(OCC(=O)NCc2cc(C)nc3ccccc23)c1 -4.15%
O=C(O)CSc1nccc2ccccc12 9.04%
Cc1ccc(SCC(=O)Nc2ncc(C)s2)cc1 10.3%
CCOC(=O)c1csc(NC(=O)Nc2cccc(OC)c2)n1 -7.94%
COc1cccc(-n2c(SCC(=O)c3c[nH]c4ccccc34)nc3ccccc3c2=O)c1 15.6%
Fc1ccc(CNc2nc3ccccc3n3nnnc23)cc1 -5.38%
c1ccc(-c2cc(N3CCCCC3)c3ccccc3n2)cc1 -14.9%
O=C(CCN1CCN(C/C=C/c2ccccc2)CC1)Nc1cccc(F)c1 9.75%
COc1ccc(OC)c(-n2c(=S)[nH]c3cc(C(=O)N4CCCCC4)ccc3c2=O)c1 -1.79%
COc1ccc(N2C(=O)C(CC(=O)Nc3ccccc3)N(Cc3ccc(OC)c(OC)c3)C2=O)cc1 (centres undefined) 2.78%
COCCn1c(C)cc(C(=O)CSc2nc3ccccc3c(=O)n2C(C)COC)c1C (centres undefined) 5.36%
CCNC(=O)COC(=O)CCNC(=O)c1cccc(C)c1 1.01%
Cc1cccc(N2C(=O)CC(SC(N)=Nc3ccccc3)C2=O)c1 (centres undefined) 2.23%
CC1CCN(S(=O)(=O)c2ccc(S(=O)(=O)NCc3ccco3)cc2)CC1 12.9%
COc1ccc(Cn2c(=O)cc(C)[nH]c2=S)cc1 -0.953%
CCOC(=O)C(C)Sc1nnc(CSc2nc3nc(C)cc(C)n3n2)o1 (centres undefined) 12.7%
O=c1cc(O)nc(SCc2ccccc2Cl)[nH]1 1.42%
CC(C)(C)c1nnc(N/N=C/c2ccc(O)cc2)n(N)c1=O -9.92%
COc1cc(NC(=O)COc2ccccc2Cl)ccc1NC(=O)C(C)C 10.8%
Cc1nc2ccccc2n1CC(=O)N/N=C/c1cccnc1 7.97%
CCNS(=O)(=O)c1ccc(NC(=O)Nc2cccc(OC)c2)cc1 -8.67%
Cc1ccc(-c2cc(C(=O)NN)n[nH]2)o1 9.31%
Cc1ccccc1NC(=O)c1nn(-c2ccc(F)c(F)c2)ccc1=O 0.92%
O=C(COC(=O)c1ccco1)NCc1ccc(Cl)cc1 14.6%
CCOc1cc(/C=N/NC(=O)c2ccc(CSc3nncn3C)cc2)ccc1OCC(=O)N1CCOCC1 1.26%
CCOC(=O)N1CCN(C(=S)Nc2ccc(C)cc2C)CC1 -5.34%
O=C(NC1CCCCC1)C1CCCN(S(=O)(=O)c2ccc(Br)s2)C1 (centres undefined) 2.8%
COc1ccc(CCN=C2SCC(=O)N2Cc2ccccc2)cc1OC -6.04%
NC(=O)C1CCN(Cc2nc3c(Br)cc(Br)cc3c(=O)[nH]2)CC1 4.31%
CCn1c(C(C)C)n[nH]c1=S 6.31%
Cn1c(=O)[nH]c(=O)c2c1nc(Br)n2CCCCSc1nc2ccccc2o1 -7.93%
CCCC(=O)NC(=S)Nc1ccc(CN2CCOCC2)cc1 0.202%
O=C(COC(=O)c1cc(S(=O)(=O)N2CCCCC2)ccc1Cl)NCc1ccco1 0.76%
Cc1ccc(C(=O)NC(=S)Nc2ccccc2C)cc1 -1.81%
O=C(COC(=O)CNC(=O)c1ccccc1F)NCC(F)(F)F 0.995%
COCc1cc(=O)[nH]c(-c2ccc(C(F)(F)F)cc2)n1 0.201%
O=C(CN1CCN(c2ncccn2)CC1)Nc1ccccc1C(F)(F)F 3.02%
CCOC(=O)/C(=N\Nc1ccccc1[N+](=O)[O-])c1csc(Nc2ccccc2)n1 -14.7%
O=C(c1cccc(C(=O)N2CCN(c3ccc(F)cc3)CC2)c1)N1CCN(c2ccc(F)cc2)CC1 2.51%
O=C(NCCNc1ccc([N+](=O)[O-])cc1)c1cccc2c(Br)cccc12 10.5%
CN(CCOc1ccccc1)Cc1nc2cc(Cl)ccc2c(=O)[nH]1 -4.61%
COc1ccccc1C(=O)Nn1c(-c2cccs2)nc2ccccc2c1=O -3.65%

Potency, inactive:
CCOC(=O)c1c(N=CN(C)C)c(C#N)c2n1CCCC2

Potency, active:
Cc1cccc(NC(=S)Nc2ccc3cn[nH]c3c2)c1 10 µM
Nn1c(Cc2cccc3ccccc23)nnc1SCC(=O)N1CC(=O)Nc2ccccc21 17.8 µM
CN(C)c1ccc(/C=N/NC(=O)c2ccc(Cn3cc(Br)cn3)o2)cc1 17.8 µM
COc1ccc(C(F)(F)F)cc1N/C=C\c1nnnn1-c1ccc(C)cc1 25.1 µM
CN1CCN(c2nc3c(c(=O)[nH]c(=O)n3C)n2Cc2cccc3ccccc23)CC1 25.1 µM
CCn1c(CSc2ncccn2)nnc1SCC(=O)N1c2ccccc2CC1C (centres undefined) 25.1 µM
O=C(CSc1ccc([N+](=O)[O-])cn1)Nc1ccc(N2CCOCC2)c(Cl)c1 22.4 µM
CCOC(=O)CSc1nc2c(c(=O)n(C)c(=O)n2C)n1Cc1ccccc1F 39.8 µM
Cc1c(NC(=O)/C=C/C(=O)O)cccc1[N+](=O)[O-] 25.1 µM
CCOC(=O)N1CCN(C(c2cccnc2)c2ccc3cccnc3c2O)CC1 (centres undefined) 1.58 µM
CCCC(=O)Nc1ccc2c(c1)nc1n2CCSC1 25.1 µM
